Mac1 fbg inh: blocks human CD11b/CD18 adhesion to fibrinogen; P05107+P11215; K562 CD11b/CD18 adhesion to fibrinogen, ATPlite luminescence; Mn2+ added to activate the integrin; inhibition, % at 10 µM; actives 0.54% (n = 93,000);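 active = primary inhibition of 50% or more at 10 µM, then 40% or more on retest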
Target sequence (P05107 whole entry, looked up, other chains not shown): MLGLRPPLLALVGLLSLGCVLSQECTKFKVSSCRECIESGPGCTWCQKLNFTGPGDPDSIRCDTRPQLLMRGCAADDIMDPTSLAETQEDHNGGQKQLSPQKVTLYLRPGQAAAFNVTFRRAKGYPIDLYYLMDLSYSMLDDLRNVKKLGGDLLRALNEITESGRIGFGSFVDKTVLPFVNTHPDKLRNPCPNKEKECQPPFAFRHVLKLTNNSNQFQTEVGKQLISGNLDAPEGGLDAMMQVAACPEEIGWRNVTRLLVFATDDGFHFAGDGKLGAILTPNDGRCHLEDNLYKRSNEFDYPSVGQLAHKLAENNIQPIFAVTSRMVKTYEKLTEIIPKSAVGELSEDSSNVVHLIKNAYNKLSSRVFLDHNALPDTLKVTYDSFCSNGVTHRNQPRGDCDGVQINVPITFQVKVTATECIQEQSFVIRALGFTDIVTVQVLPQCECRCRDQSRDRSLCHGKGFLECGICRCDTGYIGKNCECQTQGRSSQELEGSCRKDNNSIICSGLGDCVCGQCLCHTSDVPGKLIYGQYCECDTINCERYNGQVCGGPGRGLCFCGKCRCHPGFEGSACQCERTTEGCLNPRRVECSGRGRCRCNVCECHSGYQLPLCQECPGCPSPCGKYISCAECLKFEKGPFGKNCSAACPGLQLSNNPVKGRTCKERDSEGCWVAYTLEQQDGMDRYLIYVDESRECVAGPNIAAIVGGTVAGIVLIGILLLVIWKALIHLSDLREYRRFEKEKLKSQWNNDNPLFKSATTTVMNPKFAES
Mac1 fbg enh: increases human CD11b/CD18 adhesion to fibrinogen | P05107+P11215 | K562 CD11b/CD18 adhesion to fibrinogen, ATPlite luminescence | activation, % at 10 µM | actives 0.07% (n = 93,000) | AID 1499;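 active = 10 µM primary screen giving 50% or more activity, confirmed by 40% or more on retest at that dose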
HePTP inhibitor: blocks human HePTP tyrosine phosphatase; recombinant HePTP phosphatase activity, OD absorbance; AID 521; inhibition, % at 20 µM; P35236; actives 0.64% (n = 110,000); in the data active = inhibition above about 50%;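 note: plate controls were vehicle for no effect and reference inhibitor for full effect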
PLAP act: activators of human placental alkaline phosphatase | actives 1.2% (n = 96,000) | purified PLAP enzyme, luminescent substrate read-out; active compounds read high | P05187 | activation fold at 20 µM; in the data active = activation fold above about 2
Numbers without * were called inactive; x = no result given; ! = not confirmed by another sample. Only some compounds are listed: those with a hit (about 1.5% of all), similar ones and a draw of the others.

SMILES	Mac1 fbg inh	Mac1 fbg enh	HePTP inhibitor	PLAP act
O=C1N=c2ccccc2=C1c1sc(Nc2ccc(O)cc2)nc1O	x	x	104*	x
Cc1ccc(C(=O)/C=C/Nc2cccc(O)c2)cc1	91*	-11	9	0.9
Cc1c(-c2ccccc2)[nH]n2c(=O)cc(-c3ccccc3)nc12	x	x	2	x
CCOc1ccc(-n2c(-c3ccccc3)c[n+]3c2CCCCC3)cc1	80*	-4	x	x
COc1cc(/C=N/n2c(C)nnc2-n2nc(C)cc2C)cc(I)c1O	x	x	-4	x
COc1ccc(C(=O)Nc2nc3ccccc3[nH]2)cc1S(=O)(=O)N1CCCC1	-5	-2	x	2*
Cc1ccc(/C(O)=C/c2nc3ccc(C)cc3oc2=O)cc1	x	x	11	x
O=C(O)c1cnc(-c2ccccc2)nc1Sc1ccc(Cl)cc1	90*	-12	x	1.3
O=C(NC1CC2CCCC(C1)N2Cc1ccco1)NC12CC3CC(CC(C3)C1)C2 (centres undefined)	-10	-3	5	2.2*
CCOc1cc(/C=C2/SC(N)=NC2=O)ccc1OCc1ccc(F)cc1	x	x	-5	x
CCOc1ccc(OCC)c(NC(=O)C2CCCN(S(=O)(=O)c3c(C)noc3C)C2)c1 (centres undefined)	-11	-3	2	1.1
COc1cc(CNc2ncn[nH]2)cc(Br)c1OC	-6	-1	2	2.5*
COc1ccc(CSc2nc3ccccc3[nH]2)cc1	18	-6	x	0.9
O=[N+]([O-])c1ccc(S(=O)(=O)N2CCSC2c2ccc(Cl)cc2)cc1 (centres undefined)	x	x	-13	x
O=C(O)C1Nc2ccc([N+](=O)[O-])cc2C2C=CCC12 (centres undefined)	x	x	104*	x
Oc1ccc(-c2[nH]ncc2-c2ccc(Cl)cc2)c(O)c1	x	x	-1	1.6
CC(C)Oc1ccc(-c2cc(C(=O)O)c3ccccc3n2)cc1	x	x	104*	x
O=C1/C(=C/c2cn(-c3ccccc3)nc2-c2ccco2)SC(=S)N1C1CCS(=O)(=O)C1 (centres undefined)	x	x	66*	x
COc1ccc(NC(=O)/C=C/c2ccccc2)c(OC)c1	x	x	-3	x
O=C(OC/C=C/c1ccccc1)C(C(F)(F)F)C(F)(F)F	x	x	3	x
Cc1ccc(NC(=S)NNC(=O)c2ccco2)cc1	-7	-4	x	1.8
Cc1sc2ncnc(N3CCCCC3)c2c1C	10	-2	x	0.8
O=C(CN1CCN(Cc2ccccc2F)C1=O)NCc1ccco1	-5	-1	x	2*
COc1ccc(CN(C(=O)c2ccco2)C2CC(C)N(C)CC2C)cc1 (centres undefined)	-5	3	102*!	0.9
COc1ccc(CNc2ccc(Br)cc2C(=O)O)c(OC)c1	x	x	77*	x
SMILES	Mac1 fbg inh	Mac1 fbg enh	HePTP inhibitor	PLAP act
N#Cc1nc(-c2cccc(Cl)c2)oc1NCc1cccnc1	7	-4	x	2*
O=C1CC(Sc2nnc(-c3ccccc3O)o2)C(=O)N1c1ccccc1 (centres undefined)	1	-5	-1	1
O=C(O)CCCN1C(=O)/C(=C\c2ccc(-c3cccc([N+](=O)[O-])c3)o2)SC1=S	x	x	97*	x
COc1cc(C2NC(C(=O)O)CS2)ccc1OCc1ccccc1C#N (centres undefined)	11	-2	6	2.1*
COc1ccc(N2C(=O)/C(=C/c3ccc(I)o3)SC2=S)cc1	x	x	15	x
COC(=O)c1ccc(CSc2nc3ccccc3[nH]2)o1	x	x	x	0.9
N#CC1=C(S)N=C(N)C(c2nc(-c3ccccc3)cs2)C12CCCC2 (centres undefined)	1	-4	x	2.5*
Cc1ccc(-c2ccccc2)n1-c1ccc(Cl)c(C(=O)O)c1	x	x	-9	x
O=[N+]([O-])c1cccc(NC(=S)NCCc2ccccc2)c1	104*	-8	x	x
Cc1ccc(-n2nc3ccc(NC(=O)c4ccc5c(c4)OCO5)cc3n2)cc1	-5	139*	x	1.1
COc1ccc(C)cc1NC(=O)COc1ccc(F)cc1	x	x	-12	x
O=C(Nc1ccccc1Cl)C1CCN(Cc2cnn(-c3ccccc3)c2-n2cccc2)CC1	-12	2	x	2*
O=C(CSc1nnc(-c2cccs2)n1-c1ccccc1)c1ccc2c(c1)OCCO2	19	1	1	1
COc1cc2c(C(=O)Nc3ccc4c(c3)OCO4)cn(CC(C)C)c(=O)c2cc1OC	-8	0	6	2.4*
CCOc1cc(CNCCSc2nnnn2C)cc(Br)c1OCc1ccccc1F	x	x	x	1.3
CCOc1cc(CNCc2ccncc2)cc(Br)c1OCc1ccccc1F	89*	-7	x	1.7
CCc1ccc(C(=O)CSc2ncn[nH]2)cc1	-2	1	3	2.4*
CCOc1ccccc1NC(=O)CN(c1ccc(C)cc1)S(C)(=O)=O	x	x	-8	x
CCOC(=O)c1[nH]c2ccc(Br)cc2c1NC(=O)CNC	-2	104*	8	1
COC(=O)CCC(=O)Nc1ccc([N+](=O)[O-])cc1C	x	x	8	x
CCOC(=O)C(Sc1n[nH]c(N)n1)c1ccccc1 (centres undefined)	-4	-4	x	1.3
Cc1nc2c(cnn2-c2ccccc2Cl)c(=O)n1-c1ccc(N2CCC(C)CC2)cc1	-6	-3	x	0.8
Clc1cccc(-c2nc(-c3ccccn3)no2)c1	49	-4	1	1
CCCOC(=O)c1ccc(NC(=O)COc2ccc(CC)cc2)cc1	x	x	-10	x
Cc1occc1C(=O)NNC(=S)Nc1ccccc1C(F)(F)F	6	-6	x	x
CCOc1cc(S(=O)(=O)NCc2ccccn2)c(C)cc1C	1	-5	-9	2.2*
Cc1ccccc1-c1nc(CN2CCC(C(=O)O)CC2)c(C)o1	-8	0	4	0.9
O=c1c2c(nc3cc(-c4ccc(I)cc4)[nH]n13)CCS2	x	x	13	x

Source: PubChem BioAssay
